Several values for one entry are separate records, joined by “and”; a condition that tells them apart may be missing. Equal entries are not always repeated. Results filed as inconclusive are left out. A call without a number means that no potency is given here. More than one record can exist for a structure, and the calls need not agree. Activity calls are given as the source filed them. Calls come from the whole dose curve; as a rule, active = well fitted inhibition curve with a large enough effect; inconclusive = small, poorly fitted or top-dose-only effect; inactive = no such curve, though single readings can be large or run the other way.
Test: Primary qHTS for inhibitors of nuclear receptor binding SET domain protein 2 (NSD2) in an RCH-ACV wild type WT cells (2C) (AID 1645877); note: nearly all actives have a fitted effect of over 70% in size
Conditions: RCH-ACV (leukaemia line) NSD2 WT (2C) viability, CellTiter-Glo, 72 h; series mostly up to 44.9 µM
With `CC1(C)CCC(CN2CCN(c3ccc(C(=O)NS(=O)(=O)c4ccc(NCC5CCOCC5)c([N+](=O)[O-])c4)c(Oc4cnc5[nH]ccc5c4)c3)CC2)=C(c2ccc(Cl)cc2)C1` the Potency was 12.6 µM (active) and inactive.
For `COc1cc(Nc2ncc(F)c(Nc3ccc4c(n3)NC(=O)C(C)(C)O4)n2)cc(OC)c1OC`, the Potency was 1.03 µM (active) and 5.17 µM (active).
With `CC(C)C(C)C=CC(C)C1CCC2C3=CC=C4CC(O)CCC4(C)C3CCC21C` (centres undefined) the Potency was “inactive”.
With `CNC(=O)c1ccc2cc(C3(O)CCn4cncc43)ccc2c1` (centres undefined) the Potency was “inactive”.

Source: PubChem BioAssay (NCATS)
Potency is the fitted concentration of half-maximal effect.
